Potency, outcome and PLD induction data for seven compounds are collected here from PubChem BioAssay (Tox21).

Unmarked numbers belong to inactive results. Records with an inconclusive call do not appear. Calls of active or inactive are those of the source. Unless noted, calls follow the shape of the dose curve; as a rule, active = well fitted curve in the direction sought with a large enough effect in the repeat runs; inconclusive = weak or mixed curves; inactive = no such curve, though single readings can be large; an effect the other way counts as inactive or inconclusive.

A short description of assay [1]: A CellTox Green Cytotoxicity Assay to monitor cytotoxicity in HEK293 cells - 32 hour (AID 1224881). Also: % is scaled to controls: 0 for no effect and ±100 for the full control effect; nearly all actives have a fitted effect of over 40% in size. An outline of the steps:
(§1)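 Seeding of HEK293 cells together with cytotoxicity dye preceded a 5 h incubation at 37 C/5% CO2. Test compounds in DMSO were then added and fluorescence monitored across 40 h.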

The nature of assay [2]: A CellTox Green Cytotoxicity Assay to monitor cytotoxicity in HepG2 cells - 0 hour (AID 1224882). Also: % is scaled to controls: 0 for no effect and ±100 for the full control effect; nearly all actives have a fitted effect of over 35% in size. An outline of the steps:
(§2)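 Nonlytic assay: viable cells exclude the dye, so fluorescence scales with cell death. HepG2 at 600 cells/well, compounds added after 5 h, signal read across 40 h.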

Assay [3] is described as follows: A CellTox Green Cytotoxicity Assay to monitor cytotoxicity in HEK293 cells - 8 hour (AID 1224884). Also: % is scaled to controls: 0 for no effect and ±100 for the full control effect; nearly all actives have a fitted effect of over 35% in size. The essentials: as §1
The nature of assay [4]: qHTS RealTime-Glo MT Cell Viability Assay in HepG2 cells - 16 hour (AID 1224885). Also: % is scaled to controls: 0 for no effect and ±100 for the full control effect; nearly all actives have a fitted effect of over 50% in size. An outline of the steps: (§3)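 Cell number in HepG2 cultures estimated from NanoLuc luminescence generated by metabolic reduction of a prosubstrate by living cells. The homogeneous, nonlytic format allowed repeated reads at 0, 8, 16, 24, 32 and 40 h of compound exposure.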
Assay [5] in a line: qHTS RealTime-Glo MT Cell Viability Assay in HEK293 cells - 24 hour (AID 1224886). Also: nearly all actives have a fitted effect of over 50% in size. Also: potency is read from the fitted curve at half-maximal effect. The essentials: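 Homogeneous bioluminescent viability format in HEK293 cells (600 cells/well). Following 5 h at 37 C/5% CO2, 23 nL compound was pintooled; the signal was measured repeatedly during 40 h incubation.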
In general terms: In qHTS, concentration-response curves come from the screen itself.

Assay [6] can be described thus: qHTS RealTime-Glo MT Cell Viability Assay in HEK293 cells - 8 hour (AID 1224887). Also: nearly all actives have a fitted effect of over 50% in size. Also: potency is read from the fitted curve at half-maximal effect. An outline of the steps:
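Tox21 screen in HEK293 using RealTime-Glo MT chemistry, with cells and reagent co-dispensed. Luminescence proportional to viable cell number was captured at intervals during 40 h compound exposure at 37 C.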

Assay [7] is described as follows: A CellTox Green Cytotoxicity Assay to monitor cytotoxicity in HEK293 cells - 16 hour (AID 1224888). Also: % is scaled to controls: 0 for no effect and ±100 for the full control effect; nearly all actives have a fitted effect of over 35% in size. An outline of the steps: as §1
Assay [8] can be described thus: qHTS RealTime-Glo MT Cell Viability Assay in HepG2 cells - 0 hour (AID 1224889). Also: % is scaled to controls: 0 for no effect and ±100 for the full control effect; nearly all actives have a fitted effect of over 50% in size. An outline of the steps:
as §3

Assay [9] can be described thus: A CellTox Green Cytotoxicity Assay to monitor cytotoxicity in HepG2 cells - 8 hour (AID 1224890). Also: % is scaled to controls: 0 for no effect and ±100 for the full control effect; nearly all actives have a fitted effect of over 45% in size. An outline of the steps:
as §2

The nature of assay [10]: qHTS assay to identify small molecule antagonists of the estrogen receptor alpha (ER-alpha) signaling pathway using the BG1 cell line in the presence of 0.1 nM 17-beta-estradiol - cell viability counter screen (AID 1259241). Also: % is scaled to controls: 0 for no effect and ±100 for the full control effect; nearly all actives have a fitted effect of over 40% in size. The essentials:
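VM7Luc4E2, 4,000 cells/well, phenol red-free medium + 10% charcoal-stripped FBS; 24 hr plating; cpd + 0.1 nM E2 final, 22 hr 37C/5% CO2; CellTiter-Fluor 30 min, fluorescence.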

Assay [11] is described as follows: qHTS assay to identify small molecule antagonists of the androgen receptor (AR) signaling pathway using the MDA cell line in the presence of 0.5 nM R1881 - cell viability counter screen (AID 1259242). Also: nearly all actives have a fitted effect of over 45% in size. Also: potency is read from the fitted curve at half-maximal effect. An outline of the steps: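 R1881 at 0.5 nM final stimulated MDA-kb2 cells during 16 hr compound treatment at 37C. Cytotoxicity read: CellTiter-Fluor fluorescence after 30 min.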

Assay [12] addresses Estrogen receptor (Homo sapiens) (UniProt P03372). The assay is described as follows: qHTS assay to identify small molecule antagonists of the estrogen receptor alpha (ER-alpha) signaling pathway using the BG1 cell line in the presence of 0.1 nM 17-beta-estradiol (AID 1259244). Also: nearly all actives have a fitted effect of over 50% in size. Also: potency is read from the fitted curve at half-maximal effect. An outline of the steps:
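VM7Luc4E2; 4xERE-luciferase; 0.1 nM E2 final; 22 h co-incubation, 37C; ONE-Glo luminescence after 30 min at room temperature.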

A short description of assay [13]: qHTS assay to identify small molecule phospholipidosis (PLD) inducers (AID 1259344; active = well fitted curve in the direction sought with a large enough effect; an effect the other way counts as inactive or inconclusive; also: % is scaled to controls: 0 for no effect and ±100 for the full control effect). An outline of the steps:
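HepG2 cells grown on collagen I take up LipidTOX Red while exposed to compound for 24 h; after fixation they are imaged at 20x and pit metrics are extracted.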

Assay [14] in a line: qHTS assay to identify small molecule HDAC inhibitors (AID 1259364).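 Also: wild-type HCT-116 cells with endogenous class I/II HDAC activity; top concentration of the series differs between compounds; % is scaled to controls: 0 for no effect and ±100 for the full control effect; nearly all actives have a fitted effect of over 45% in size.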 The essentials:
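Relative class I and II HDAC activity is taken from the luminogenic signal in HCT-116 cells, with compound exposure 2 hr and reagent development 30 min at room temperature.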

Assay [15] is described as follows: qHTS assay to identify small molecule HDAC inhibitors - cell viability counter screen (AID 1259365). An outline of the steps: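 Luminescence from CellTiter-Glo, developed 30min at room temperature, reports viability of wild-type HCT-116 cells treated 2hr with compounds at 37 C and 5% CO2 after overnight plating.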
The nature of assay [16]: qHTS assay to identify small molecule agonists of the sonic hedgehog signaling (Shh) pathway - cell viability counter screen (AID 1259366). The essentials: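 Cytotoxicity counter screen run in the same wells as the Shh reporter assay. NIH/3T3 cells carrying a Gli1 response element–driven luciferase were treated with DMSO-dissolved compounds for 24hr, and live-cell protease activity was measured with CellTiter-Fluor.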

A short description of assay [17]: qHTS assay to identify small molecule antagonists of the sonic hedgehog signaling (Shh) pathway - cell viability counter screen (AID 1259367). Also: % is scaled to controls: 0 for no effect and ±100 for the full control effect; nearly all actives have a fitted effect of over 55% in size. The essentials:
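After a 4 hr settling period, 3T3 Gli1-Luc cells were treated with DMSO-dissolved chemicals and conditioned medium, kept 24 hr at 37C in 5% CO2, and assayed for viability by CellTiter-Fluor fluorescence following 1 hr reagent incubation.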

Assay [18] in a line: qHTS assay to identify small molecule agonists of the sonic hedgehog signaling (Shh) pathway (AID 1259368; calls by dose curve;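 also: NIH/3T3-derived 3T3Gli1-Luc cells carrying a stable Gli1-driven firefly luciferase reporter; series mostly up to about 92 µM; % is scaled to controls: 0 for no effect and ±100 for the full control effect; nearly all actives have a fitted effect of over 15% in size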). The essentials:
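Mouse fibroblast (NIH/3T3) reporter cells with stably integrated Gli1-Luc were treated 24 hr with compound; firefly luciferase luminescence served as the read-out.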

Assay [19] has as its target Androgen receptor (Homo sapiens) (UniProt P10275). The assay is described as follows: qHTS assay to identify small molecule antagonists of the androgen receptor (AR) signaling pathway using the MDA cell line in the presence of 0.5 nM R1881 (AID 1259243). An outline of the steps: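 We exposed MDA-kb2 cells to compounds under 0.5 nM R1881 stimulation for 16 hr at 37C and quantified MMTV-driven luciferase by luminescence.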

Assay [20] in a line: A CellTox Green Cytotoxicity Assay to monitor cytotoxicity in HepG2 cells - 32 hour (AID 1224883). The essentials:
as §2

Estrogen receptor (Homo sapiens), sequence (P03372 whole entry, looked up): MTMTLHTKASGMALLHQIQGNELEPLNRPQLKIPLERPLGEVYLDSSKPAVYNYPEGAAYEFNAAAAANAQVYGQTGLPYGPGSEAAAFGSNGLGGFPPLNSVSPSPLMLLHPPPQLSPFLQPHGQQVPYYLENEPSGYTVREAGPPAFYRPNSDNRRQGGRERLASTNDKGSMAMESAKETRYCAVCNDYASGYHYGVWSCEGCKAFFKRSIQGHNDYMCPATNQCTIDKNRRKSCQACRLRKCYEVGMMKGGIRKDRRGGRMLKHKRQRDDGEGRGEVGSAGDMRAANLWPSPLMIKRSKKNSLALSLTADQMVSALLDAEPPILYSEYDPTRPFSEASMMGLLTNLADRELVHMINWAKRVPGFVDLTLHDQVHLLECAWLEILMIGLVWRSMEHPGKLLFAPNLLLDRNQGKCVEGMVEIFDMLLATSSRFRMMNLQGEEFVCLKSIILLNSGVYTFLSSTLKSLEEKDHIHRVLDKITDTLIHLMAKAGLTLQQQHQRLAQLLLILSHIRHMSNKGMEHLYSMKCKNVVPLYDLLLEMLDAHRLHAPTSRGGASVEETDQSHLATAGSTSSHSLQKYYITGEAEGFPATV
Androgen receptor (Homo sapiens), sequence (P10275 whole entry, looked up): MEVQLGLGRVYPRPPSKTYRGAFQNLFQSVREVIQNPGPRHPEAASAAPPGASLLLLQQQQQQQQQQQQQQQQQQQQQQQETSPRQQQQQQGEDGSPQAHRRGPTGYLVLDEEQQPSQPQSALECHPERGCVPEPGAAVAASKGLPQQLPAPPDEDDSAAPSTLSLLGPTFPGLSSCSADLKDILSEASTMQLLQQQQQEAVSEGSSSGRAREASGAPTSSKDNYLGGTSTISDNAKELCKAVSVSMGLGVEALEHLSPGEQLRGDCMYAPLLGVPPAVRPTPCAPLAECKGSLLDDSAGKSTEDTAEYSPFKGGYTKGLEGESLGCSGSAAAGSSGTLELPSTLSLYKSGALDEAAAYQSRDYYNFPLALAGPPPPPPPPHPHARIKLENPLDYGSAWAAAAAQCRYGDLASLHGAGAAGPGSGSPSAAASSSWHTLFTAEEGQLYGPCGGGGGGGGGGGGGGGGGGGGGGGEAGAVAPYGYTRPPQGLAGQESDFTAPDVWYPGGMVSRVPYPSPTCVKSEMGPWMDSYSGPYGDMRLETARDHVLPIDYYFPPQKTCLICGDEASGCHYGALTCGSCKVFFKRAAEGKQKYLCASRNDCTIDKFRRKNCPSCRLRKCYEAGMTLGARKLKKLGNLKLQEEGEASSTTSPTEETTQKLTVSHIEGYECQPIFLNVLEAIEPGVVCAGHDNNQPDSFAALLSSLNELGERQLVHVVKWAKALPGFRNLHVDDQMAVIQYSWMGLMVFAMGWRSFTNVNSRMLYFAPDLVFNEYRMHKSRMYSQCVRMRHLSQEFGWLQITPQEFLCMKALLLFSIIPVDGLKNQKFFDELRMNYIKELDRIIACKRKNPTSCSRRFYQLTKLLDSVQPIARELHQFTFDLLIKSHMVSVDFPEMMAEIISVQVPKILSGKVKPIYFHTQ

As to `COc1ccc(C(=O)N2CCN(CC(=O)N3CCOCC3)CC2)cc1`, the Potency entry in assay [1], in assay [2], in assay [3], in [4], in assay [5] and in assay [6] was “inactive” each time. The Potency entry in assay [7], in [8], in assay [9], in assay [10], in [11] and in assay [12] was “inactive” in each case. Besides, the Potency entry in assay [13], in assay [14], in assay [15], in assay [16] and in [17] was “inactive” each time. For the same compound, the outcome in [18] was inactive.

In the case of `CC(C)(CO)[N+](=O)[O-]`, the Potency entry in assay [1], in assay [2], in [3], in assay [4], in [5] and in assay [6] was “inactive” in each case. In addition, the Potency result in [7], in [8], in assay [9], in assay [10], in [11] and in assay [14] was “inactive” in each case. Moreover, the Potency result in assay [15], in [16] and in assay [17] was “inactive” in each case. In assay [18], the call was inactive.

With `OC[C@H]1O[C@@H](OCCc2ccc(O)cc2)[C@H](O)[C@@H](O)[C@@H]1O`, the Potency entry in [1], in [2], in assay [3], in assay [4], in assay [5] and in assay [6] was “inactive” each time. The Potency result in [7], in assay [8], in assay [9], in [10], in [11] and in assay [12] was “inactive” in each case. The Potency result in assay [13], in assay [14], in [15], in assay [16] and in assay [17] was “inactive” in each case. In assay [18], the call was inactive.

For the compound `c1ccc(-c2ccccn2)nc1`, the Potency result in assay [1], in assay [2], in assay [3], in [4], in assay [5] and in [6] was “inactive” in each case. Further, the Potency result in assay [7], in assay [8], in [9], in [10], in assay [11] and in assay [19] was “inactive” each time. The Potency result in [12], in assay [14], in [15], in assay [16] and in [17] was “inactive” in each case. The result in [18] was inactive.

For the compound `CCCCC/C=C\C/C=C\CCCCCCCC(=O)NC(C)c1ccccc1` (configuration not stated), the Potency result in assay [1], in assay [2], in assay [3], in assay [4], in assay [5] and in assay [7] was “inactive” each time. Moreover, the Potency result in assay [8], in assay [10], in assay [11], in assay [14] and in assay [15] was “inactive” each time. Moreover, in assay [13], the PLD induction is -2.94% [at 7.66 µM]. Also, the result in [18] was inactive.

`CCCCCCOC(=O)NC(=N)c1ccc(NCc2nc3cc(C(=O)N(CCC(=O)OCC)c4ccccn4)ccc3n2C)cc1`: the Potency result in [1], in [2], in [7], in assay [8], in assay [9] and in [15] was “inactive” in each case. The Potency in [20] is 23.9 µM (active); in assay [5], 9.52 µM (active); in assay [6], 9.52 µM (active); in assay [11] it was 26.6 µM (active); in assay [12], 23.7 µM (active). Also, the compound was called inactive in assay [18].

In the case of `CCOC(=O)C1=C[C@]2(CC)CCCN3CCc4c(n1c1ccccc41)[C@@H]32`, the Potency entry in assay [1], in assay [2], in assay [3], in [4], in assay [5] and in [6] was “inactive” throughout. The Potency entry in assay [7], in [8], in [9], in assay [10], in assay [11] and in assay [12] was “inactive” throughout. For the same compound, the Potency result in [13], in assay [14], in assay [16] and in [17] was “inactive” each time. The compound was classed as inactive in assay [18].
